Experimental data from the supplement of paper PMC6555819.

Assays:
Experiment in all cases: PBM binding z-score (relative to random genomic background probes); higher = stronger binding; sequences stand for … in GC…GCGATTGACAGCGTAGAATGAAGG
[1] = system: FXR:RXRa (NR concentration 270 nM, RXRa partner concentration 90 nM)
How it was run: (§1)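 On custom Agilent 4×180K arrays, double-stranded probes with 34-nt variable regions carried direct-repeat seeds, single-nucleotide variants, half-site ablations or random human genomic background. Ligand-free nuclear receptor dimers were applied for 1 h, and binding was read with antibodies against each partner (one per run). Binding z-scores come from regression-normalized fluorescence, with the random background probes as reference.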

[2] = system: LXRa:RXRa (NR concentration 270 nM, RXRa partner concentration 90 nM)
How it was run: as §1

[3] = system: LXRa homodimer (NR concentration 270 nM)
How it was run: as §1

[4] = system: LXRb:RXRa (NR concentration 270 nM, RXRa partner concentration 90 nM)
How it was run: as §1

[5] = system: LXRb homodimer (NR concentration 270 nM)
How it was run: as §1

[6] = system: PPARa:RXRa (NR concentration 270 nM, RXRa partner concentration 90 nM)
How it was run: as §1

[7] = system: PPARg:RXRa (NR concentration 180 nM, RXRa partner concentration 90 nM)
How it was run: as §1

[8] = system: PPARg:RXRa 270nM:90nM, anti-RXR (NR concentration 270 nM, RXRa partner concentration 90 nM)
How it was run: as §1

[9] = system: PPARg:RXRa 30nM:10nM, anti-RXR (NR concentration 30 nM, RXRa partner concentration 10 nM)
How it was run: as §1

[10] = system: PPARg:RXRa 90nM:30nM, anti-RXR (NR concentration 90 nM, RXRa partner concentration 30 nM)
How it was run: as §1

[11] = system: PPARg:RXRa DBDmut IVT, anti-RXR (DBD mutation: RXRa K156A/R161A, NR concentration 270 nM, RXRa partner concentration 90 nM)
How it was run: as §1

[12] = system: PPARg:RXRa IVT, anti-PPARg (NR concentration 270 nM, RXRa partner concentration 90 nM)
How it was run: as §1

[13] = system: PPARg DBDmut:RXRa IVT, anti-PPARg (DBD mutation: PPARg1 K132A/R137A, NR concentration 270 nM, RXRa partner concentration 90 nM)
How it was run: as §1

[14] = system: PPARg DBDmut IVT, anti-PPARg (DBD mutation: PPARg1 K132A/R137A, NR concentration 270 nM)
How it was run: as §1

[15] = system: PPARg homodimer (NR concentration 180 nM)
How it was run: as §1

[16] = system: PXR:RXRa (NR concentration 270 nM, RXRa partner concentration 90 nM)
How it was run: as §1

[17] = system: PXR homodimer (NR concentration 270 nM)
How it was run: as §1

[18] = system: RARa:RXR (NR concentration 270 nM, RXRa partner concentration 90 nM)
How it was run: as §1

[19] = system: RARa homodimer (NR concentration 270 nM)
How it was run: as §1

[20] = system: RARb:RXRa (NR concentration 270 nM, RXRa partner concentration 90 nM)
How it was run: as §1

Row | Sequence | PBM binding z-score [1] | PBM binding z-score [2] | PBM binding z-score [3] | PBM binding z-score [4] | PBM binding z-score [5] | PBM binding z-score [6] | PBM binding z-score [7] | PBM binding z-score [8] | PBM binding z-score [9] | PBM binding z-score [10] | PBM binding z-score [11] | PBM binding z-score [12] | PBM binding z-score [13] | PBM binding z-score [14] | PBM binding z-score [15] | PBM binding z-score [16] | PBM binding z-score [17] | PBM binding z-score [18] | PBM binding z-score [19] | PBM binding z-score [20]
1 | CGTGCAAGGTCAAGGTCAGTGAAAGAGACTCGAA | 7.71 | 5.78 | 1.12 | 4.86 | 0.639 | 6.13 | 6.66 | 6.55 | 2.87 | 5.51 | 3.53 | 4.59 | 1.6 | -0.363 | 4.25 | 4.99 | 1.2 | 5.11 | 2.15 | 5.53
2 | CATACAGGGTCAGCTATGCCAGAGTAGGGACGGC | 4.14 | 2.68 | -0.0915 | 1.98 | 0.359 | 4.21 | 3.53 | 2.58 | 0.968 | 1.77 | 0.895 | 2.38 | 0.429 | 0.135 | 0.969 | 2.18 | -0.0786 | 3.05 | 0.191 | 4.03
3 | TCTTGTAGATCAGCAGGAGGTTAAGAAAGATCGA | -0.201 | 0.985 | -0.411 | 0.538 | -0.736 | 1.03 | -0.21 | 1.36 | 2.16 | 1.74 | 1.2 | 0.727 | 0.985 | 0.0884 | -0.244 | 0.907 | -0.404 | 0.574 | -0.978 | 0.468
4 | TCGAGGAGGTTAGGGGCATTCAGAATGGCGTCGA | 1.12 | 0.91 | -0.0426 | 1.71 | 0.134 | 1.94 | 0.354 | 1.08 | 1.19 | 1.09 | 1.17 | 0.304 | -0.348 | -0.472 | 1.01 | 1.03 | 0.679 | 0.889 | 0.232 | 1.62
5 | CCTAGCAGGCCAATCTGGGTCTCTCAAGGCTTGA | -0.268 | -0.409 | -0.738 | -0.885 | -0.982 | 0.318 | -0.774 | -0.468 | -1.1 | -0.61 | 1.89 | 1.97 | -0.916 | -2.13 | -1.06 | -0.821 | -0.804 | -0.353 | -0.835 | 0.0483
6 | TCTGCTATGTCAGTTGGTCAGCTAACGAGCTGCC | -0.167 | -0.237 | -1.15 | -0.392 | -0.0439 | -0.108 | -0.623 | 0.446 | 0.854 | 0.78 | 0.621 | 0.807 | -0.394 | 0.0922 | -0.53 | -0.0982 | -1.36 | -0.0374 | -1.02 | 0.481
7 | GCATATAGGTAATACAAGGTGTAAGTCCGATTGT | 0.0456 | -0.21 | -0.0292 | -0.487 | -0.137 | 0.159 | 0.975 | 0.539 | 0.405 | 0.179 | 4.05 | 2.41 | 0.78 | 0.908 | 0.475 | -0.257 | -0.0468 | 0.0684 | 0.804 | -0.269
8 | ATCTCTAGGAAACCAAGTTCAGTGAATGCCGAAC | 0.256 | 0.434 | 0.599 | 0.317 | 0.4 | 0.151 | -0.0218 | 0.0648 | 0.0428 | 0.082 | -0.471 | 0.0982 | 0.852 | 0.501 | 0.854 | 1.17 | 1.48 | 0.595 | 1.12 | 0.938
9 | AGTCAAAGTTCAGGACGAGGTAACGTATAGCACG | 4.44 | 4.03 | 1.43 | 1.92 | 0.317 | 3.43 | 4.7 | 5.09 | 2.17 | 4.27 | -0.0709 | 2.03 | 0.949 | 0.866 | 2.09 | 3.08 | 1.29 | 2.97 | 0.98 | 4.34
10 | ATCTCTAGGTAAAAGTGCAGTGAATCCCGAGGAT | 0.179 | -0.141 | -0.393 | 0.0767 | 0.339 | 2.81 | 4.31 | 5.78 | 3.66 | 6.27 | 2.08 | 2.5 | 0.765 | 0.971 | 0.819 | 0.0221 | 0.246 | -0.0111 | 0.256 | 0.518
11 | AGTCAAAGTACACTAGGTAACGTAAGATTCAGCT | -0.108 | -0.26 | -0.164 | -0.273 | 0.0714 | 0.196 | 1.13 | 0.666 | 0.149 | 0.295 | 1.45 | 2.33 | 0.868 | 0.545 | -0.165 | -0.253 | -0.00521 | -0.109 | 0.688 | 0.988
12 | CCTTGCGGGTCACTCCAGGTTATAGCATCGGAGT | 4.22 | 7.4 | 1.24 | 4.85 | -0.435 | 4.25 | 4.41 | 4.41 | 1.34 | 3.35 | 4.56 | 4.95 | 0.399 | 0.356 | 1.54 | 4.59 | 0.258 | 3.14 | 0.115 | 3.11
13 | CCTCGGAGGATAGAAGGTCAGAGCTGTCCGCTTT | 1 | 1.57 | 0.218 | 1.21 | -0.745 | 1.83 | -0.0434 | 1.26 | -0.528 | 0.571 | 0.306 | 0.12 | -1.89 | -1.62 | 1.56 | 1.38 | -0.0463 | 1.82 | 0.234 | 2.29
14 | GTACCAAGGTGAATAGGTCGTTGTTGAGTAGGCG | 0.827 | 0.686 | -0.152 | 0.303 | -0.821 | 2.07 | 1.18 | 1.21 | 0.0125 | 0.678 | 1.9 | 2.74 | 0.246 | -0.308 | 1.31 | 0.708 | -0.604 | 1.5 | 0.154 | 1.91
